Measurements published in the GenesisPotency data set.
Hit rate of the full screen: of about 290,000 compounds, about 3,000 (1%) were called active. Cut-off read from the data, not from the text of the source: active = inhibition mostly above about 36% (no sharp cut-off); inactive = mostly below about 34%. The sample as a whole holds a higher share of actives than the screen did.

biological target: T1, Nucleotide-binding oligomerization domain-containing protein 1, Homo sapiens (UniProt Q9Y239); assay: inhibition of NOD1-driven NF-kB reporter – cell-based, luminescence, uHTS, primary screen (AID 1578)
T1 sequence (whole entry): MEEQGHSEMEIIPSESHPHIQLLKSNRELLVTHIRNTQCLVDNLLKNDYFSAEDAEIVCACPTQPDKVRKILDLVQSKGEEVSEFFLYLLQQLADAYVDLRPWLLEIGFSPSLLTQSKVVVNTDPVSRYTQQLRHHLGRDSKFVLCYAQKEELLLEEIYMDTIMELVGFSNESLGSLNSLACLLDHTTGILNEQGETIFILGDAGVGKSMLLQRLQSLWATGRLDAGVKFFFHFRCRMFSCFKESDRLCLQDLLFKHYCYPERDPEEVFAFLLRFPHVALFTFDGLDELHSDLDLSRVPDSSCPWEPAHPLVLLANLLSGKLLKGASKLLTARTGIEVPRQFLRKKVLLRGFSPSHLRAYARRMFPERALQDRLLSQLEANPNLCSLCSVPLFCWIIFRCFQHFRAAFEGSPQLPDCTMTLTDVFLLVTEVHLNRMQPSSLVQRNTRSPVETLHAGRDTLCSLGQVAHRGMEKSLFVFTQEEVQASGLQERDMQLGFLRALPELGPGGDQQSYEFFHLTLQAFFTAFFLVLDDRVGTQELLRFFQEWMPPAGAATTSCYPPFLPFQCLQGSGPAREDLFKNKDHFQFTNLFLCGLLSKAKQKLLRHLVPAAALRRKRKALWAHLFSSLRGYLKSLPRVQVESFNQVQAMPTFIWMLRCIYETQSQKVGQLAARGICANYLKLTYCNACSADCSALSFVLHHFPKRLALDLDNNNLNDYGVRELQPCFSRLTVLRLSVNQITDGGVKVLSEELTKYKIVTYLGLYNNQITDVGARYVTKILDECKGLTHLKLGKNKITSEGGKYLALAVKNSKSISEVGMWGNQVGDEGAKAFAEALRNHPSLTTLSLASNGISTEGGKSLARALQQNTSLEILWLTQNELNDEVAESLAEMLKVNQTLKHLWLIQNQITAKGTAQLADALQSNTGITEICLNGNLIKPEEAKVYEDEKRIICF

outcome, active:
Cn1nc([N+](=O)[O-])nc1Sc1cccc2cccnc12
N#CC1=C(N)N2C(=C(C#N)C1c1cccc(Br)c1)Nc1ccccc12 (configuration not stated)
Cc1ccc(-c2nn(CCC(=O)O)cc2/C=C\C(=O)c2ccc(Br)cc2)cc1
Cc1c(CCC(=O)O)c(=O)oc2cc(OCc3ccccc3Br)ccc12
CCn1c(Oc2ccccc2F)nc2c1c(=O)n(C)c(=O)n2C
O=C(COc1ccc(Br)cc1)Nc1ccc(Cc2ccncc2)cc1
Cc1ccccc1-n1nnnc1Sc1nnnn1-c1ccccc1
Cl.c1ccc(CNc2ncnc3ccccc23)cc1
COc1ccc(-n2cnc3ccccc32)cc1
CCN(CC)S(=O)(=O)c1cccc(-n2c(O)c(C=Nc3ccccc3C(=O)O)c3ccccc3c2=O)c1
CCC(C)Cn1c([O-])cc2nn(-c3nc4ccccc4s3)c(=O)c-2c1C.[Na+] (configuration not stated)
COc1ccc(NS(=O)(=O)c2cccc(NC(=O)c3ccc(S(=O)(=O)N4CCCCCC4)cc3)c2)cc1
CCOC(=O)c1c(-c2ccccc2)oc2cc(Br)c(O)c(C=O)c12
O=C(Nc1nnc(-c2ccccc2Cl)o1)c1ccc(S(=O)(=O)N2CCCCCC2)cc1
COc1ccc2ncn(-c3ccccc3)c2c1
COc1cccc(NS(=O)(=O)c2ccc3c(c2)CCN3C(C)=O)c1
COc1ccc2c(c1)c(C(C)=O)c(C)n2CCc1ccccc1
O=C(Nc1nc(-c2ccccc2)cs1)C1CCCN(S(=O)(=O)c2ccccc2)C1 (configuration not stated)
Cc1nn(-c2ccccc2)c(Cl)c1CN(C(=O)CCl)c1ccc(Cl)cc1
COc1ccccc1C(=O)Nc1nc2ccccc2[nH]1
CCC1CCCCN1S(=O)(=O)c1ccc(C(=O)Nc2nnc(-c3ccccc3Cl)o2)cc1 (configuration not stated)
CC[n+]1c(C=C2C=C(C)OC(C)=C2)sc2ccccc21.[Cl-]
Cn1c(=O)[nH]c(=O)c2c1nc([N+](=O)[O-])n2Cc1ccccc1
CC1CC(C)CN(C(=O)/C=C/c2ccc([N+](=O)[O-])s2)C1 (configuration not stated)
COc1ccc(C(=O)Nc2ccc(-c3ccc(C)o3)cc2)cc1S(=O)(=O)N1CCOCC1
N#Cc1c(NC(=O)CSc2ncn[nH]2)sc2c1CCCC2
O=[N+]([O-])c1nn(-c2ccc3c(c2)OCCO3)n(O)c1=Nc1ccccc1
O=C(C1CCC(CNS(=O)(=O)c2cccs2)CC1)N1CCN(c2ccc(Cl)cc2)CC1 (configuration not stated)
COc1ccc(-c2csc(NC(=O)c3ccccc3NS(=O)(=O)c3ccc(F)c(F)c3)n2)cc1
O=C(CSc1n[nH]c(-c2ccccn2)n1)Nc1cccc(Cl)c1
CCN(c1ccc(OC)cc1)c1ncnc2nc[nH]c12
COc1ccc(CCNc2ncnc3cc(OC)c(OC)cc23)cc1OC
Cc1cc(C)c(C)c(S(=O)(=O)N2CCN(c3ncnc4sc(C)c(C)c34)CC2)c1C
Cc1ccc(-n2c(-c3ccc(Br)cc3)c[n+]3c2CCc2ccc4cccnc4c2-3)cc1.[Br-]
Clc1ccc(-c2csc3ncnc(NCCN4CCOCC4)c23)cc1
COc1cccc(CN(C)C(=O)CNC(=O)c2ccc(-c3ccccc3)cc2)c1OC
COc1ccc(Nc2ncnc3ccc(Br)cc23)cc1OC
O=C(Nc1nc2ccccc2n1CCOc1ccc(Cl)cc1)c1ccco1
O=C(Nc1ccccc1C(=O)Nc1nnc(C(F)(F)F)s1)c1ccccc1Cl
O=c1[nH]c(=O)n(Cc2ccco2)c2c1C(C(F)(F)F)(C(F)(F)F)N=C(c1ccc(F)cc1)N2
COc1ccccc1-c1cc(C(F)(F)F)nc(S(=O)(=O)CCCC(=O)N2CCCCC2C)n1 (configuration not stated)
O=C(Nc1nc(-c2ccccc2)cs1)c1ccc2c(=O)n3c(nc2c1)CCCCC3
COc1cccc(N2CCN(c3ncnc4c3[nH]c3ccccc34)CC2C)c1 (configuration not stated)
CCCc1ccc(-c2c(C)sc(NC(=O)c3ccnn3C)c2C#N)cc1
O=[N+]([O-])c1ccc(NC(=S)NCc2ccc(F)cc2)cc1
Cc1ccc(OCC(=O)c2cc(C)n(Cc3ccco3)c2C)c([N+](=O)[O-])n1
O=[N+]([O-])c1ccc(Oc2ccc(F)cc2)c2ccncc12
COc1ccc2cc3c(N)nn(C(=O)c4ccccc4[N+](=O)[O-])c3nc2c1
Cn1cc(C(=O)CCl)c2ccccc21
COc1ccc(-c2nn(-c3ccccc3)cc2/C=N/NC(=O)c2ccc(Br)o2)cc1
Cc1cc(Cl)c(S(=O)(=O)N2CCN(c3ccc(F)cc3)CC2)cc1OCC(=O)NC1CCCCC1
O=C(N/N=C/c1ccccn1)c1cc([N+](=O)[O-])cc([N+](=O)[O-])c1
CCOc1cc(/C=C(/C#N)c2ccc(Cl)cc2)cc(Cl)c1OCC(=O)O
O=c1c2c(nc3c(-c4cccc(Br)c4)c[nH]n13)CCCC2
Cc1cccc(Cc2cnc(N3C(=N)SC(C)C3=O)s2)c1 (configuration not stated)
COc1cc(NC(=O)COc2cc(O)c3c(c2)OC(C)(C)CC3=O)cc(OC)c1OC
O=C(CSc1nnc2c(n1)[nH]c1ccccc12)NC1CCCCC1
Cc1nn(Cc2ccc(Cl)cc2)c(C)c1NC(=O)c1noc2c1CCc1ccccc1-2
c1ccc(CCc2nn3c(-c4ccncc4)nnc3s2)cc1
CCOc1ccc(-c2nnc(NC(=O)c3ccc(OCC(C)C)c(OC)c3)o2)cc1
COc1ccc(C2C(O)C(c3c[nH]c4ccccc34)=NN2C(=O)CCl)cc1 (configuration not stated)
O=C(NCc1ccccc1)c1sc(=S)n2c1[nH]c(=O)c1ccccc12
O=C(Nc1ccc(CN2CCOCC2)cc1)c1ccc(-c2ccc(Cl)cc2Cl)o1
Nc1ncnc(N2CCc3ccccc32)c1[N+](=O)[O-]
COC(=O)c1cccc2c1-c1ccccc1/C2=N/O
CC(=O)n1c(Cl)c(NC(=O)CCl)c2ccccc21
COc1ccc(-c2cc(=O)oc3c(C)c(OC(=O)c4cccs4)ccc23)cc1
CC(=O)c1cn(CCOc2cc(C)ccc2C)c2ccccc12
Cc1c(C(=O)N2CCN(Cc3ccc4c(c3)OCO4)CC2)sc2ncnc(N3CCN(c4ccccc4)CC3)c12
Cc1ccc(-c2c3c(nc4sc(C(N)=O)c(N)c24)CCC3)cc1
CN(C)S(=O)(=O)c1cccc(NC(=O)c2ccc(COc3ccccc3)cc2)c1
COc1ccccc1C(=O)Nc1nc(-c2ccc(S(=O)(=O)N3CCOCC3)cc2)cs1
COc1cccc(C(=O)Nc2ccc3nc(N4CCN(c5ncccn5)CC4)cc(C)c3c2)c1OC
CC(C)(C)OC(=O)NCC(=O)Oc1cc2oc(=O)cc(-c3ccccc3)c2cc1Cl
O=C(Nc1cccc(S(=O)(=O)N2CCCCC2)c1)c1ccccc1NS(=O)(=O)c1ccc(F)cc1
CC(/C=C/c1ccccc1)=N/NC(=O)c1cc([N+](=O)[O-])cc([N+](=O)[O-])c1
Cc1ccc(-n2ncc3c2CCCC3NC(=O)c2ocnc2C)cc1C (configuration not stated)
c1ccc(CN2CCN(c3ncnc4c3[nH]c3ccccc34)CC2)cc1
COc1ccc(CCNC(=O)C(C)n2nc(C)c3c(C)n(-c4ccc(C)cc4)nc3c2=O)c(OC)c1 (configuration not stated)
C(=N\Nc1nc2ccccc2s1)/c1ccccn1
COc1ccccc1/C=C/C(=O)c1c2c(c(C)[nH]c1=O)CCCC2
Nc1nccc(-c2ccc(-n3cnc4ccccc43)cc2)n1
Cc1ccc2cccc(NS(=O)(=O)c3ccccc3)c2n1
Cc1ccc(-c2nn(-c3ccccc3)cc2/C=N/NC(=O)c2ccc(Br)o2)cc1
CN(C)S(=O)(=O)c1cccc(NC(=O)CSc2cccc3cccnc23)c1
O=C(Nc1ccc([N+](=O)[O-])cc1)Nc1nc(-c2ccc(Cl)s2)cs1
Cc1ccc(C(C)C)c(OCc2ccc(C(=O)N/N=C/c3ccc(C(=O)O)cc3)cc2)c1
O=C(Nc1ccc(N2CCN(c3ncccc3C(F)(F)F)CC2)nc1)c1cccs1
c1csc(C2=Nn3c(nnc3-c3ccncc3)SC2)c1
S=C(NNc1ccnc2cc(Cl)ccc12)Nc1ccccc1Cl
Cc1ccc(C(=O)Nc2ccccc2-c2ccccc2)cc1[N+](=O)[O-]
COCC1CCCN(C(=O)c2cc(COc3ccc4ncccc4c3)on2)C1 (configuration not stated)
COc1ccc(OC)c(CCNC(=O)Cn2nc(C)c3c(C)n(-c4ccc(C)cc4)nc3c2=O)c1
COc1cc(OC)c(OC)cc1/C=C/C(=O)c1ccc(NS(=O)(=O)c2ccc(C)cc2)cc1
COc1ccccc1-c1nnc(Sc2nc([N+](=O)[O-])nn2C)o1
O=C(OCn1ncc(Br)c(Br)c1=O)c1ccccc1Cl
Cc1ccccc1Oc1cc(-n2ncc(Cl)c(Cl)c2=O)ncn1
Cc1cccc(CSc2cccc3cccnc23)c1
COCCn1c(C)cc(C(=O)COc2ccc(C)nc2[N+](=O)[O-])c1C
Fc1ccc(NC(=S)N2CCCN(c3ccc(C(F)(F)F)cn3)CC2)c(F)c1
COc1ccc(Nc2cc(Nc3cc(OC)c(OC)c(OC)c3)ncn2)cc1
CN(C)CC(CCC(CN(C)C)C(=O)c1ccccc1)C(=O)c1ccccc1.Cl (configuration not stated)
O=C(Nc1nnc(-c2cccs2)o1)c1cccc(C(F)(F)F)c1
C[C@@H]1C[C@@H]2O[C@H]2/C=C\C=C\C(=O)Cc2c(Cl)c(O)cc(O)c2C(=O)O1
O=C(/C(=C/c1ccc(Cl)cc1)c1nc2ccccc2[nH]1)c1cccs1
COc1ccc2c(C#N)c3ccccn3c2c1
CC1(C)N=C(N)N=C(N)N1c1ccc(OCCCOc2ccccc2)c(Cl)c1.CCS(=O)(=O)O
